Results from PubChem BioAssay (NCATS).
Records with an inconclusive call do not appear. Activity calls are given as the source filed them. Calls come from the whole dose curve; as a rule, active = well fitted curve in the direction sought with a large enough effect; inconclusive = small, poorly fitted or top-dose-only effect, or another doubt; inactive = no such curve, though single readings can be large; an effect the other way counts as inactive or inconclusive.

Columns and labels:
[1] = target: Glutaminase kidney isoform, mitochondrial (Homo sapiens) (UniProt O94925); experiment: qHTS for Inhibitors of Glutaminase (GLS): LOPAC Validation (AID 624146); settings: glutaminase enzyme activity inhibition; series mostly up to 46.1 µM;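 note: glutamate product detected by oxidase and peroxidase coupled Amplex red fluorescence gain; nearly all actives have a fitted effect of over 60% in size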
Procedure, shortened: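 Assay buffer: 45 mM KH2PO4 pH 8.2, 0.02% Tween-20. hKGA acts on L-glutamine (1 mM solution added); product glutamate is reported by an oxidase/peroxidase Amplex Red coupling, with fluorescence taken at baseline and 30 min.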

[2] = qHTS of Trypanosoma Brucei Inhibitors: LOPAC Validation (AID 624147); settings: purified enzyme assay, luminescence, 45 min; series mostly up to 57.5 µM
Procedure, shortened: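 Enzyme and substrate buffer are dispensed first and compound is pin-transferred. ADP at 130 uM final then starts the reaction, which runs 45 min at room temperature. Detection reagent is added for 10 min before luminescence is imaged.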

[3] = target: Glucagon-like peptide 1 receptor (Homo sapiens) (UniProt P43220); experiment: qHTS of GLP-1 Receptor Agonists: LOPAC Validation (AID 624148); settings: GLP-1R agonist cell assay; series mostly up to 46.1 µM;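 note: higher luminescence signal means agonism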
Procedure, shortened: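 HEK293 cells stably co-expressing a cAMP-responsive luciferase reporter and a hypersensitive GLP-1R were plated 12 h at 37 °C and exposed to compounds for 4-6 hr at 37 °C, 5% CO2. Luminescence was read 12 min after adding detection reagent.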

[4] = qHTS of Nrf2 Activators: LOPAC Validation (AID 624149); settings: Nrf2/ARE reporter cell assay; series mostly up to 46.1 µM
Procedure, shortened: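 AREc32_Fluc cells, 1000/well, OPTI-MEM + 5% FBS, o/n 37 deg C 5% CO2; compound pin-transfer, 24 hr 37 deg C; Steady-Glo 30 min RT, luminescence read.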

[5] = HTS Assay for Allosteric Antagonists of the Human D2 Dopamine Receptor: Hit Validation in HTRF (AID 624455); settings: Cells stably expressing D1 dopamine receptor, inhibition mode; series mostly up to 46.1 µM
Procedure, shortened: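 HTRF read-out; cells stably expressing D1 receptor; hits scored for inhibition of D1-mediated response. Primary screen: calcium flux, force-coupled inducible Hek293 Trex D2 line, antagonism vs EC80 dopamine.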

Measured: Potency

Glucagon-like peptide 1 receptor (Homo sapiens), sequence (P43220 whole entry, looked up): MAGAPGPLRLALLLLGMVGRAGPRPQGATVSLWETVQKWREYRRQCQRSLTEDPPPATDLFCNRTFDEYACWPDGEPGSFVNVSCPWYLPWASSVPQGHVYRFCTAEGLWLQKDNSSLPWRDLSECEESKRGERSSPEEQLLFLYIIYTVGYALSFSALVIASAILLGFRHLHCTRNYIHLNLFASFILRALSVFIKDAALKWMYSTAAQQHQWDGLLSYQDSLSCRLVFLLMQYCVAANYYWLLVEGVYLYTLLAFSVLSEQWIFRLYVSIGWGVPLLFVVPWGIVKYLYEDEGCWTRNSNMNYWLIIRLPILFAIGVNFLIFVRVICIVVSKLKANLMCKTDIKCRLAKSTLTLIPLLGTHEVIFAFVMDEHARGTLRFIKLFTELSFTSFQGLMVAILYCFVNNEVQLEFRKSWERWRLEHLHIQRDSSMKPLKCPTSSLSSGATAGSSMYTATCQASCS
Glutaminase kidney isoform, mitochondrial (Homo sapiens), sequence (O94925 whole entry, looked up, canonical isoform): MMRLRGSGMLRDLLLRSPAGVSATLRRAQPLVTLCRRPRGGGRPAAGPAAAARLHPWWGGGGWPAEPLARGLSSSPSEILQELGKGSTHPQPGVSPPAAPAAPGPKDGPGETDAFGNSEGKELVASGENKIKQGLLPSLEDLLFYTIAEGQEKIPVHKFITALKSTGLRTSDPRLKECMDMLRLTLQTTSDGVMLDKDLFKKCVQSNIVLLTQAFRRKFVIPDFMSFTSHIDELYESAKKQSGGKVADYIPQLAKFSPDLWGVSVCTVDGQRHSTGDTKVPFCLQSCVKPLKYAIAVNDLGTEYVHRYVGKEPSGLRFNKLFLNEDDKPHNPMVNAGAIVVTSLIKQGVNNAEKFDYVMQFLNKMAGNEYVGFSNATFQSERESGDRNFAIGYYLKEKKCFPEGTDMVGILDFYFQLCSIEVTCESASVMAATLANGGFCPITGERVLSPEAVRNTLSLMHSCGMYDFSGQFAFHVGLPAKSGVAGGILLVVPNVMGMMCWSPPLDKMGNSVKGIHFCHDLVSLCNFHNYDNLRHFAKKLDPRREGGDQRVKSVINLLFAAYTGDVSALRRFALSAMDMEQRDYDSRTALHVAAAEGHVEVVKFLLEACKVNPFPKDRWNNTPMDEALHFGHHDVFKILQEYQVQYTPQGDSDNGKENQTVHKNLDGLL

c1ccc2c(c1)[I+]c1ccccc1-2
inactive: all assays above

N#C/C(=C/c1ccc(O)c(O)c1)C(N)=S
not listed: [1]
inactive: all other assays above

COc1ccc2c(c1)c(CCN1CCOCC1)c(C)n2C(=O)c1cccc(Cl)c1Cl
not listed: [2]
inactive: all other assays above
